This note sets out measurements from PubChem BioAssay (NCI).

Assay in all cases: NCI-60 one-dose screen, 48 h (100 = growth as untreated, 0 = no growth, -100 = all killed)
Holding throughout (settings): 10 µM unless noted

Assay [1] deals with SK-MEL-2 melanoma.
For assay [2], the system named is SN12C renal.
Assay [3] relates to UO-31 renal.
For assay [4], the system named is TK-10 renal.
In assay [5] the test system is ACHN renal.
Assay [6] has as its system CCRF-CEM leukemia.
In assay [7] the test system is MOLT-4 leukemia.
Assay [8] deals with SR leukemia.
The subject of assay [9] is RPMI-8226 leukemia.
Assay [10] deals with OVCAR-8 ovarian.
The subject of assay [11] is OVCAR-5 ovarian.
For assay [12], the system named is OVCAR-4 ovarian.
The subject of assay [13] is SK-OV-3 ovarian.
Assay [14] deals with IGROV1 ovarian.
Assay [15] deals with OVCAR-3 ovarian.
Assay [16] concerns HS 578T breast.
Assay [17] deals with NCI/ADR-RES ovarian.
The test system of assay [18] is A498 renal.
The test system of assay [19] is CAKI-1 renal.

This is part of a sample that, as a whole, favours compounds with a hit. Of some 83,000 tested, about 20% had one in any assay.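 Method: cells in 96-well plates; compound added at one concentration; 48 h incubation; percent growth measured; values under 10 scored active.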 A number with no mark means an inactive call. Activity calls are given as the source filed them.

In the case of `CCCCn1cnc2c(Sc3c([N+](=O)[O-])ncn3C)nc(N)nc21`, the growth is 112% in assay [1]; 97.6% in [2]; 69.1% in assay [3]; 102% in assay [4]; 99.8% in assay [5]; 86.9% in [6]. The growth is 49.5% in assay [7]; 56.1% in [8]; 52.3% in assay [9]; 91.4% in assay [10]; 97.6% in [11]; 89.9% in [12]. In addition, the growth in assay [13] is 101%; in [14], 89.3%; in assay [15], 103%; in assay [16], 101%; in assay [17], 109%.
As to `CC(=O)Oc1ccc(Cl)cc1CN(C(C)=O)C1CCCCC1`, the growth is 112% in [1]; 97.3% in assay [2]; 90.5% in [3]; 110% in assay [4]; 102% in assay [5]; 87.9% in assay [6]. The growth in assay [7] is 85.9%; in assay [8], 92.9%; in assay [9], 84%; in [10], 97.1%; in [11], 103%; in assay [12], 119%. For the same molecule, the growth in [13] is 99.7%; in assay [14], 98.2%; in [15] it was 114%; in assay [16] it was 104%; in assay [17], 110%.
As for `CN(C)c1ccc(N=Nc2ccc(Br)cn2)c(O)c1`, the growth in assay [1] was 18.8%; in assay [2], 12.3%; in assay [3] it was 3.75% (active); in [4], 33.9%; in [5], 7.81% (active); in assay [18] it was 53.9%. Moreover, the growth in assay [6] was -0.72% (active); in [7], 1.73% (active); in [8], 3.15% (active); in assay [9], 11.9%; in assay [10] it was 15.5%; in assay [11] it was 59.6%. The growth in assay [12] is 1.05% (active); in assay [13], 25.9%; in assay [14], 16%; in assay [15], 14.8%; in [16] it was 64%; in [17], 12.8%.
`COc1ccc(NC(=O)c2ccc(/C=C/C(=O)c3ncc[nH]3)cc2)cc1`: the growth in [1] was 97.6%; in assay [2], 70.8%; in assay [3] it was 48.4%; in [4] it was 88.8%; in assay [5] it was 86.3%; in [18], 86.8%. In addition, the growth in assay [6] is 29.1%; in assay [7], 62.4%; in [8], 13.4%; in assay [9], 16.7%; in [10], 64.7%; in [11] it was 107%. The growth was 82.5% in assay [12]; 96.9% in assay [13]; 78% in assay [14]; 31.1% in [15]; 94.7% in assay [16]; 77.4% in assay [17].
Regarding `COc1ccc(SC2c3ccc(C)cc3Oc3nc(N)c(C#N)c(N)c32)cc1` (stereo unspecified), the growth in assay [1] is -59.8% (active); in [2], -94.3% (active); in [3], -95.9% (active); in [4] it was -97.9% (active); in assay [5] it was -98.1% (active); in assay [18], 28.7%. The growth in assay [6] is -33.5% (active); in assay [7], -24.7% (active); in [9], -34.2% (active); in assay [10], -89.1% (active); in assay [11], 5.64% (active); in assay [12], -93.5% (active). The growth in assay [13] is 44.9%; in assay [14], -82.8% (active); in [15], -93.7% (active); in [16] it was 3.13% (active); in [17], 1.24% (active).
In the case of `Cc1nc(Nc2ccc(F)c(Cl)c2)sc1C(=O)O`, the growth in assay [1] was 10.7%; in assay [3], -8.39% (active); in assay [4], 21%; in assay [5] it was 11.2%; in assay [19] it was 8.86% (active); in assay [18] it was -26.2% (active). Further, the growth in assay [6] is 9.7% (active); in assay [7], 6.93% (active); in [8], 5.95% (active); in assay [9], 5.09% (active); in assay [10] it was 14%; in [11], 51.2%. The growth in assay [12] is 21.7%; in assay [13], 17.4%; in [14] it was 19.3%; in assay [15], 23%; in assay [16] it was 18.7%; in [17], 13.4%.
Regarding `Fc1ccc(CNc2cccc3[nH]c(C(F)(F)F)nc23)cc1`, the growth is 72.4% in [2]; 84.8% in assay [3]; 102% in assay [4]; 96.2% in [5]; 81.2% in assay [19]; 39.7% in assay [18]. In addition, the growth in assay [6] was 52.4%; in assay [7] it was 41.7%; in assay [8], 66%; in assay [9], 36.5%; in assay [10], 90.1%; in [11] it was 90.2%. The growth in assay [12] was 89.3%; in assay [13] it was 97.9%; in assay [14], 109%; in [15], 76.6%; in assay [16] it was 82.3%; in assay [17], 100%.
As for `COc1cc(-c2nn(-c3ccc(C(=O)O)cc3)cc2C(=O)O)ccc1O`, the growth in assay [1] is 88.1%; in [2], 81.4%; in assay [3], 56.1%; in assay [4], 122%; in [5], 44.8%; in [18], 97.9%. Further, the growth in assay [6] is 67.9%; in assay [7], 90%; in assay [8] it was 32.9%; in assay [9], 88.2%; in assay [10] it was 73.2%; in assay [11] it was 110%. Further, the growth in assay [12] is 83.8%; in assay [13], 74.3%; in assay [14] it was 81%; in [15], 42.8%; in assay [16], 76.5%; in assay [17] it was 29.7%.
